{"source": "PubChem BioAssay (EPA / NIEHS)", "note": "Active and inactive are the calls of the source. The calls were made as follows: active = hit-call score of the fitted dose curve at least 0.9, where 1 is the maximum; inactive = score below 0.9."}
{"read-out": "Cytochrome P450 (CYP1A2), CYP1A2 (gene 1544)", "test": "LTEA_HepaRG_CYP1A2: Life Technologies and Expression Analysis (LTEA) Assay for Cytochrome P450 (CYP1A2) using HepaRG (AID 2283479);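 as to AC50: TaqMan qRT-PCR transcript level normalized to ACTB GAPDH and POLR2A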", "settings": "mRNA level, 48 h; actives raise or lower the signal", "experimental": "LTEA_HepaRG is a cell based, multiplexed-readout assay that uses HepaRG, a human liver cell line, with measurements taken at 48 hours after chemical dosing on a 96-well plate.LTEA_HepaRG_CYP1A2 is one of 102 assay component(s) measured in the LTEA HepaRG cell culture assay. It is a marker of NR mediated metabolism.Data from the assay component LTEA_HepaRG_CYP1A2 was analyzed into 1 endpoint. This assay endpoint, LTEA_HepaRG_CYP1A2, was analyzed with bidirectional fitting relative to DMSO as the negative control and baseline of activity. Using a type of inducible reporter, measures of mRNA induction for gain or loss-of-signal activity can be used to understand regulation of transcription factor activity. To generalize the intended target to other relatable targets, this assay endpoint is annotated to the cyp intended target family, where the subfamily is xenobiotic metabolism.\nA total of 1060 chemcials from the ToxCast library were tested in eight-point concentration-response experiments. Cell culture and cytotoxicity assays were conducted at Thermo Fisher Scientific's Custom Services facility (Madison, WI). A single lot of human HepaRG cells (Thermo Fisher Scientific, Frederick, MD) was used for the cell culture experiments. 96-well format collagen type I coated plates of human HepaRG cells were prepared using established methods. Briefly, cryopreserved HepaRG cells were thawed, plated at a density of approximately 100,000 cells/well in HepaRG Thaw, Plate, and General Purpose media (HPRG770, Thermo Fisher Scientific), and incubated for 48 hours. 0.5% DMSO was selected as vehicle control to balance the requisite need of DMSO in HepaRG cultures to maintain differentiation (for example, baseline metabolism, proportions of hepatocytes vs. cholangiocytes), while enabling further hepatic receptor pathway activation (for example, PXR and CAR) in response to chemical exposure. 48 hours after plating, the culture medium was replaced with HepaRG Serum-Free Incudtion Media. Cells were exposed to each test chemical in duplicate and maintained in CO2 incubators for another 48 hours. Chemical plates were thawed to room temperature and 200x concentrations of treatment groups were prepared. 8-point conentration-reponse curves were made with the highest exposure at 100 uM, followed by half-log dilutions, all in 0.5% DMSO. Each test plate contained variouse controls, induction positive controls (1mM phenobarbital), cytotoxicity positive controls ([…] aflatoxin B1), vehicle controls (0.5% DMSO), and total lysis controls (0.5% DMSO). Cell morphology images were taken using an Essen IncuCyte FLR automated microscope, with six 96-well plates imaged in about 24 minutes. Images were captured and exported and JPEG files. Spent culture media was transfered to black-well plates for the LDH assay, and remaining media was sorted at -80 C for later use. Cells were treated with RLT buffer and frozen until shipped for gene expression analysis. Total RNA was isolated from the cell suspension in 75 uL of Buffer RLT (Qiagen, Germantown, MD 20874) by Quintiles/Expression Analysis (Durham, NC) using a custom isolation procedure. Total RNA from each plate well was transferred to a preamplification plate. Fluidigm's 96.96 Dynamic ArrayTM (Fluidigm, Amsterdam, the Netherlands) technology was used for gene expression analyses by quantitative reverse transcription polymerase chain reaction (qRT-PCR, performed by Quintiles/Expression Analysis, Durham, NC)89. Standard TaqManTM Assays (Applied Biosystems/ThermoFisher Scientific, Foster City, CA) were used to assess the expression of 93 genes selected based on their selectivity and sensitivity to important hepatic receptors known to be modulated by environmental chemicals; importance in human hepatocyte functionality; and hepatotoxicity. […]"}
{"smiles": "O=C1c2ccccc2C(=O)N1CCc1noc(-c2ccc(CN3CCCCCC3)s2)n1", "AC50": "6.97 µM (active)"}
{"smiles": "c1ccc(C[n+]2cccc3ccccc32)cc1", "outcome": "inactive"}
{"smiles": "Cc1cccc2ccccc12", "outcome": "inactive"}
{"smiles": "CN(C)c1ccc(C(=C2C=CC(=[N+](C)C)C=C2)c2ccc(N(C)C)cc2)cc1", "AC50": "2.05 µM (active)"}
{"smiles": "Cc1occc1C(=O)Nc1ccc(C(=O)N2CCC(F)(F)/C(=C\\C(=O)N3CCC(N4CCCCC4)CC3)c3ccccc32)cc1", "AC50": "18.4 µM (active)"}
{"smiles": "CCCCCCCCCCCCO", "outcome": "inactive"}
{"smiles": "O=C(Nc1ccc(Cl)cc1)Nc1ccc(Cl)c(Cl)c1", "AC50": "11.8 µM (active)"}
{"smiles": "Cc1c2ccccc2c(C)c2c1ccc1ccccc12", "AC50": "85 µM (active)"}
{"smiles": "CC[C@@H]1C[C@H](N(Cc2cc(C(F)(F)F)cc(C(F)(F)F)c2)C(C)=O)c2cc(C(F)(F)F)ccc2N1C(=O)OC(C)C", "AC50": "21.3 µM (active)"}
{"smiles": "O=c1[nH]sc2ccccc12", "AC50": "80.3 µM (active)"}
{"smiles": "CC1=CC(=O)/C(=C(/C)O)C(=O)O1", "outcome": "inactive"}
{"smiles": "CCCOC(=O)c1cc(O)c(O)c(O)c1", "outcome": "inactive"}
{"smiles": "Cc1ncc(CO)c(CO)c1O", "outcome": "inactive"}
{"smiles": "CCCC(=O)OCCC(C)C", "AC50": "50 µM (active)"}
{"smiles": "O=C(O)c1ccccc1-n1cc(C(=O)O)c(=O)c2cc(Nc3c(F)cc(F)cc3Cl)c(Cl)cc21", "outcome": "inactive"}
{"smiles": "c1ccc2ccccc2c1", "outcome": "inactive"}
{"smiles": "Clc1ccccc1C(c1ccccc1)(c1ccccc1)n1ccnc1", "AC50": "7.26 µM (active)"}
{"smiles": "OCCO", "outcome": "inactive"}
{"smiles": "COc1cc(C(=O)NC2CCN(C)CC2)ccc1Nc1ncc2c(n1)N(C1CCCC1)CC(F)(F)C(=O)N2C", "AC50": "4.65 µM (active)"}
{"smiles": "O=c1c(-c2ccc(O)cc2)coc2cc(O)cc(O)c12", "outcome": "inactive"}
{"smiles": "Cc1cc2c(cc1C(F)(F)F)N(C(=O)Nc1ccc(Oc3cccnc3C)nc1)CC2", "AC50": "2.31 µM (active)"}
{"smiles": "O=c1ccc2ccccc2o1", "outcome": "inactive"}
{"smiles": "Oc1ccccc1", "outcome": "inactive"}
{"smiles": "O=C(O)Cc1cc(I)c(Oc2ccc(O)c(I)c2)c(I)c1", "AC50": "2.37 µM (active)"}
{"smiles": "NC(=O)c1nc(-c2cccc(-c3cc(F)ccc3OCC(F)(F)C(F)(F)F)c2)n[nH]1", "outcome": "inactive"}
{"smiles": "CCCCCCCCCCCO", "outcome": "inactive"}
{"smiles": "CC(C)(C)c1cc(/C=C2\\SC(N)=NC2=O)cc(C(C)(C)C)c1O", "outcome": "inactive"}
{"smiles": "CCCCCCCC[Si](OCC)(OCC)OCC", "outcome": "inactive"}
{"smiles": "CCCCCCCCOC(=O)c1cc(O)c(O)c(O)c1", "AC50": "39.5 µM (active)"}
{"smiles": "O=C(OCCCCCCOC(=O)c1ccccc1)c1ccccc1", "AC50": "12.5 µM (active)"}
{"smiles": "CC[C@H](NC(=O)c1cc(F)ccc1NS(=O)(=O)c1cccc2cccnc12)c1ccccc1", "AC50": "76 µM (active)"}
{"smiles": "CN1C(=O)CC[C@H]1c1cccnc1", "AC50": "91.4 µM (active)"}
{"smiles": "Oc1ccc2ccccc2c1", "AC50": "78.1 µM (active)"}
{"smiles": "O=C=NCCCCCCN=C=O", "outcome": "inactive"}
{"smiles": "CCCCOC(=O)c1ccc(O)cc1", "outcome": "inactive"}
{"smiles": "CCCCCc1ccc(N)cc1", "AC50": "30.3 µM (active)"}
{"smiles": "CCCCCCCCCC(=O)O", "outcome": "inactive"}
{"smiles": "Cc1ccc(C(C)C)cc1", "outcome": "inactive"}
{"smiles": "OC12N=C(c3ccccc3)SC1Cc1cc(Cl)ccc12", "note": "(stereo not given)", "AC50": "1.25 µM (active)"}
{"smiles": "CCCCCCCCOc1ccc(C(=O)c2ccccc2)c(O)c1", "AC50": "50 µM (active)"}
